Data reported in PubChem BioAssay (NCI).
“And” between values parts separate entries of the source, which are not always exact repeats. Identical values can stand only once. About 83,000 compounds went through this panel and 20% of them were active in at least one assay; those are over-represented in the sample as a whole.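 Activity criterion: percent growth below 10, measured after cells in 96-well plates were exposed to a single compound concentration for 48 hours.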 The source made the active and inactive calls.

What follows are molecules tested on MDA-MB-468 breast (assay: NCI-60 one-dose screen, 48 h (100 = growth as untreated, 0 = no growth, -100 = all killed)). Settings: 10 µM unless noted.

Structure (SMILES)	growth
CN(C)c1ccc(/C=C2\C=C(c3ccccc3)N(CCc3ccccc3)C2=O)cc1	98.2% (inactive)
CC(=O)n1c(-c2ccc(Cl)cc2)nc2c(c1=O)C(c1ccc(Cl)cc1)c1sc3c(Cl)cccc3c1O2 (stereo not given)	5.06% (active)
CCCCCCCCCCCCCCCCCC1=NCCN1CS(=O)(=O)O	99.2% (inactive)
CCOC(=O)Cn1c(O)c(N=Nc2ccc(S(N)(=O)=O)cc2)c2cc(Br)ccc21	96.4% (inactive)
C[N+](C)(CCOC(c1ccccc1)c1ccccc1)CC(=O)OCc1ccccc1	100% (inactive)
CCCCOC1NC(=O)NC(=O)C1(F)C(=O)OCC (stereo not given)	93.8% (inactive) and 101% (inactive)
O=S(=O)(Cc1cccc2c(CS(=O)(=O)c3ccc(Cl)cc3)cccc12)c1ccc(Cl)cc1	97% (inactive)
O=C(NNC(=S)Nc1ccccc1)c1ccc(Nc2ncnc3c2cnn3-c2cccc(Br)c2)cc1	101% (inactive)
COc1cc(-c2nc(SCCC(C)C)nc(Nc3ccc(F)cc3)c2C#N)cc(OC)c1OC	96.8% (inactive)
Cn1c(C(=O)c2cccc3ccccc23)nc2ccccc21	-1.13% (active)
CCN1C(=O)N(CC)C2C1NC(=S)N2/N=C/c1ccc(C(F)(F)F)cc1 (stereo not given)	49.4% (inactive)
O=C(CSC1CCc2ccccc21)N/N=C/c1ccccc1O (stereo not given)	33.9% (inactive)
CCC(=O)Oc1ccc(OCc2ccccc2)cc1	104% (inactive) and 118% (inactive)
COc1ccc(-c2cc(/C=C3\C(=O)Nc4ccc(Cl)cc43)[nH]n2)cc1OC	108% (inactive)
COc1ccc(/C=N/Nc2ccnc3cc(Cl)ccc23)cc1Cl	-71.9% (active)
COC(=O)c1ccc(NC(=O)CSc2nc(-c3ccc(F)cc3)nc3ccccc23)cc1	80.1% (inactive)
CN(C)C/C=C/C(=O)Nc1cc2c(Nc3ccc(F)c(Cl)c3F)ncnc2cc1OCCOC(F)F	-40.8% (active)
CCO/C=N/C1=C(C#N)C(c2ccc(Cl)cc2)c2sc3c(CC)cccc3c2O1 (stereo not given)	-33.4% (active)
O=S(=O)(NCCCNc1nccc(-n2ccc3cccnc32)n1)c1cccc(C(F)(F)F)c1	108% (inactive)
Oc1ccc(CSc2nnc(-c3ccc(Oc4ccccc4)cc3)n2-c2ccccc2)c2cccnc12	-2% (active)

Structure (SMILES)	growth
CCOC(=O)c1ccc(N(CCC(=O)O)C(C)=O)cc1	99.9% (inactive)
CN1C[C@@H](c2ccc(Cl)cc2)[C@]2(NC(=S)N(c3ccc(F)c(Cl)c3)C2=O)[C@@]12C(=O)NC1C=CC(Cl)=C[C@H]12 (stereo not given in full)	48.8% (inactive)
C=CCn1c(SCC(=O)Nc2ccc(C(=O)/C=C/c3ccc(Cl)cc3)cc2)nnc1-c1cc(OC)c(OC)c(OC)c1	79% (inactive)
COc1ccc(-c2nn(-c3cccc(NC(=O)c4cc(C(F)(F)F)cc(C(F)(F)F)c4)c3)cc2-c2ccncc2)cc1Cl	61.4% (inactive)
COc1ccc(-c2nc3ccccc3n3cccc23)cc1	112% (inactive)
Cc1ccc(C2=Nc3c(N)nc(N)nc3NC(c3cccc(Nc4ccnc5cc(C(F)(F)F)ccc45)c3)C2)cc1 (stereo not given)	14.7% (inactive)
CC1C(=O)NC2=Nc3ccccc3C(=O)NN21 (stereo not given)	93.7% (inactive)
Cc1cc(C)c2nc3nc(C)cc(C)c3c(N)c2c1	48.4% (inactive)
CN(C)c1ccc(/C=C/c2ccnc3ccccc23)cc1	-9.88% (active)
COc1ccc(CC2c3cc(OC)c(OC)cc3CC[N+]2(C)CCC(=O)OCCCCCOC(=O)CC[N+]2(C)CCc3cc(OC)c(OC)cc3C2Cc2ccc(OC)c(OC)c2)cc1OC (stereo not given)	88.3% (inactive)
O=C(O)C(=O)O	94.8% (inactive)
N#Cc1nc(-c2ccc(F)cc2)oc1S(=O)(=O)N1CCN(c2ccc(F)cc2)CC1	86.9% (inactive)
O=c1c(N=Nc2nccs2)c(-c2ccccc2)[nH]n1-c1nc(-c2ccccc2)cs1	29% (inactive)
c1ccc2c(c1)oc1c3c(ccc12)NCCC3	-51.5% (active)
C=CC(=O)OC1CCC(C(C)(C)CC)CC1 (stereo not given)	108% (inactive)
O[C@@H]1Cc2ccc3ccccc3c2N[C@H](c2ccoc2)C1	79.4% (inactive)
COc1cccc(/C=C/C(=O)c2ccc(NC(=O)COc3cccc4cccnc34)cc2)c1	90.9% (inactive)
N/C(=N\C(N)=N\c1nc2ccccc2s1)c1ccnc(Cl)c1	51.9% (inactive)
COC(=O)C12C3C(=O)N(c4ccc(OC)cc4)C(=O)C3C(c3cn(-c4ccccc4)nc3C)N1[C@H](c1cn(-c3ccccc3)nc1C)[C@@H]1C(=O)N(c3ccc(OC)cc3)C(=O)[C@@H]12 (stereo not given in full)	97.4% (inactive)
C#CC#CC#CC#CC#CC#CC#CC#CC[C@H]1OC[C@@H](COC(=O)O[C@@H](C(=O)O[C@H]2C[C@@]3(O)[C@@H](OC(=O)c4ccccc4)[C@@H]4[C@]5(OC(C)=O)CO[C@@H]5C[C@H](O)[C@@]4(C)C(=O)[C@H](OC(C)=O)C(=C2C)C3(C)C)[C@@H](NC(=O)c2ccccc2)c2ccccc2)O1	14.2% (inactive)
